PubChem BioAssay (NCI)
About 83,000 compounds went through this panel and 20% of them were active in at least one assay; those are over-represented in the sample as a whole.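 Method: cells in 96-well plates; compound added at one concentration; 48 h incubation; percent growth measured; values under 10 scored active.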 The source made the active and inactive calls.

How the values were obtained:
Experiment in all cases: NCI-60 one-dose screen, 48 h (100 = growth as untreated, 0 = no growth, -100 = all killed)
Settings in all cases: 10 µM
NCI-H23 lung = tested on: NCI-H23 lung
NCI-H226 lung = tested on: NCI-H226 lung
NCI-H322M lung = tested on: NCI-H322M lung
HOP-62 NSCLC = tested on: HOP-62 NSCLC
NCI-H460 lung = tested on: NCI-H460 lung
HOP-92 NSCLC = tested on: HOP-92 NSCLC
NCI-H522 lung = tested on: NCI-H522 lung
A549/ATCC NSCLC = tested on: A549/ATCC NSCLC
786-0 renal = tested on: 786-0 renal
COLO 205 colon = tested on: COLO 205 colon

Measured: growth

CCCCOCCOCCOCc1cc2c(cc1Br)OCO2
inactive: NCI-H23 lung 99.3% | NCI-H226 lung 97.4% | NCI-H322M lung 91.8% | HOP-62 NSCLC 92.7% | NCI-H460 lung 111% | HOP-92 NSCLC 85% | NCI-H522 lung 80.4% | A549/ATCC NSCLC 91.2% | 786-0 renal 100% | COLO 205 colon 107%

O=C(OCC1OC(n2cc(C(F)(F)F)c(=O)[nH]c2=O)CC1OC(=O)c1ccc([N+](=O)[O-])cc1)c1ccc([N+](=O)[O-])cc1 (stereo not given)
inactive: NCI-H23 lung 90.9% | NCI-H226 lung 72.5% | NCI-H322M lung 91.2% | HOP-62 NSCLC 75.9% | NCI-H460 lung 31.2% | HOP-92 NSCLC 69.9% | NCI-H522 lung 76.6% | A549/ATCC NSCLC 69.6% | 786-0 renal 18.9% | COLO 205 colon 87.8%

COc1ccc(C(=O)n2nc(CC(=O)NCc3ccccc3)nc2N)cc1
inactive: NCI-H23 lung 108% | NCI-H226 lung 106% | NCI-H322M lung 95.4% | HOP-62 NSCLC 108% | NCI-H460 lung 115% | HOP-92 NSCLC 111% | NCI-H522 lung 104% | A549/ATCC NSCLC 109% | 786-0 renal 97% | COLO 205 colon 117%

N#Cc1ccc(-n2cnc(NC(=O)[C@H]3CCN(C#N)C3)c2)cc1
active: NCI-H522 lung -37.8% | COLO 205 colon -55.3%
inactive: NCI-H23 lung 19.8% | NCI-H226 lung 26.4% | NCI-H322M lung 43.5% | HOP-62 NSCLC 23% | NCI-H460 lung 15.3% | HOP-92 NSCLC 42% | A549/ATCC NSCLC 23.8% | 786-0 renal 23.7%

COC(=O)C1(C(=O)OC)C2C(=O)C3C(C21)C3(C(=O)OC(C)(C)C)C(=O)OC(C)(C)C (stereo not given)
inactive: NCI-H23 lung 107% | NCI-H226 lung 89.5% | NCI-H322M lung 108% | HOP-62 NSCLC 99.9% | NCI-H460 lung 113% | HOP-92 NSCLC 97.8% | NCI-H522 lung 111% | A549/ATCC NSCLC 109% | 786-0 renal 102% | COLO 205 colon 115%

CC1(C)CC(OCCCC[P+](c2ccccc2)(c2ccccc2)c2ccccc2)CC(C)(C)N1O
inactive: NCI-H226 lung 12.7% | HOP-62 NSCLC 13.3%
active: NCI-H23 lung 4.57% | NCI-H322M lung 9.8% | NCI-H460 lung 2.69% | HOP-92 NSCLC -41.4% | NCI-H522 lung -14.3% | A549/ATCC NSCLC 6.09% | 786-0 renal -12.4% | COLO 205 colon -55.3%

C=CCOc1ccc2c(c1)CC[C@@H]1[C@@H]2CC[C@]2(C)C(=O)/C(=N/O)C[C@@H]12
active: HOP-92 NSCLC -5.15%
inactive: NCI-H23 lung 60.1% | NCI-H226 lung 76.2% | NCI-H322M lung 50.9% | HOP-62 NSCLC 56.7% | NCI-H460 lung 64% | NCI-H522 lung 44.5% | A549/ATCC NSCLC 58.5% | 786-0 renal 47.3% | COLO 205 colon 40.8%

Cc1ccccc1C1=N[C@@H](Cc2ccccc2)C(=O)c2c(nc3ccccn23)N1
inactive: NCI-H23 lung 95.3% | NCI-H226 lung 98.9% | NCI-H322M lung 106% | HOP-62 NSCLC 93.4% | NCI-H460 lung 103% | HOP-92 NSCLC 90.5% | NCI-H522 lung 121% | A549/ATCC NSCLC 91.7% | 786-0 renal 101% | COLO 205 colon 107%

O=NN(CCCl)C(=O)Nc1ccc(NC(=O)N(CCCl)N=O)cc1
inactive: NCI-H23 lung 107% | NCI-H226 lung 96.5% | NCI-H322M lung 112% | HOP-62 NSCLC 105% | NCI-H460 lung 88.7% | HOP-92 NSCLC 84.8% | NCI-H522 lung 114% | A549/ATCC NSCLC 82.8% | 786-0 renal 61.3% | COLO 205 colon 105%

CC(C)C[C@H](NC(=O)Cn1ccc2ccccc2c1=O)B(O)O
inactive: NCI-H23 lung 74.5% | NCI-H226 lung 11.5% | NCI-H322M lung 102% | HOP-62 NSCLC 98.4% | NCI-H460 lung 106% | HOP-92 NSCLC 99% | NCI-H522 lung 28.6% | A549/ATCC NSCLC 84.9% | 786-0 renal 70.3% | COLO 205 colon 62.2%

O=[N+]([O-])c1ccc(-c2nc(-c3ccccc3)c(-c3ccccc3)n2-c2ccccc2)cc1
inactive: NCI-H23 lung 25.2% | NCI-H226 lung 57% | NCI-H322M lung 58.5% | HOP-62 NSCLC 38.2% | NCI-H460 lung 36.4% | A549/ATCC NSCLC 34.6% | 786-0 renal 57.3% | COLO 205 colon 68.1%
active: HOP-92 NSCLC -12.6% | NCI-H522 lung -11.7%

CCOc1nc(-c2ccccc2)cc2c(O)c(C(=O)NCCCO)[nH]c(=O)c12
inactive: NCI-H23 lung 103% | NCI-H226 lung 94.7% | NCI-H322M lung 106% | HOP-62 NSCLC 91.1% | NCI-H460 lung 110% | HOP-92 NSCLC 66% | NCI-H522 lung 77.4% | A549/ATCC NSCLC 106% | 786-0 renal 106% | COLO 205 colon 118%

Cc1ccc(-n2nnc3c(sc4ccccc43)c2=O)cc1
active: HOP-92 NSCLC 6.27%
inactive: NCI-H23 lung 70.3% | NCI-H226 lung 46.9% | NCI-H322M lung 38.8% | HOP-62 NSCLC 31.6% | NCI-H460 lung 18.3% | NCI-H522 lung 58.6% | A549/ATCC NSCLC 35.3% | 786-0 renal 24.4% | COLO 205 colon 44%

NC1CCC(Nc2nc(NCc3cc(Cl)ccc3O)c3ncn(C4CCCC4)c3n2)CC1 (stereo not given)
inactive: NCI-H322M lung 10.9%
active: NCI-H23 lung -49.1% | NCI-H226 lung -6.72% | HOP-62 NSCLC -18% | NCI-H460 lung 0.39% | HOP-92 NSCLC -18.1% | NCI-H522 lung -50.2% | A549/ATCC NSCLC -4.99% | 786-0 renal -11.3% | COLO 205 colon -63.1%

CCOC(=O)c1c(Cl)c2c(n1Cc1cccc(OC)c1)-c1oncc1CC2
active: NCI-H322M lung -7.41% | NCI-H460 lung 9.8% | NCI-H522 lung 5.7%
inactive: NCI-H23 lung 50.5% | NCI-H226 lung 56.9% | HOP-62 NSCLC 37.5% | HOP-92 NSCLC 31% | A549/ATCC NSCLC 45% | 786-0 renal 33.7% | COLO 205 colon 19.9%

CC(=O)/C(=C\c1ccc(Cl)cc1)c1ccccc1
active: NCI-H226 lung 8.66% | NCI-H460 lung 6.31% | HOP-92 NSCLC -0.736% | NCI-H522 lung -1.57% | COLO 205 colon -40.5%
inactive: NCI-H23 lung 20.1% | NCI-H322M lung 49.1% | HOP-62 NSCLC 32% | A549/ATCC NSCLC 17.1% | 786-0 renal 22.9%

O=NN(CC(=O)N/N=C/C=C\c1ccccc1)CC(=O)N/N=C/C=C/c1ccccc1
inactive: NCI-H23 lung 112% | NCI-H226 lung 90.7% | NCI-H322M lung 91.2% | HOP-62 NSCLC 69.6% | NCI-H460 lung 99.3% | HOP-92 NSCLC 60.6% | NCI-H522 lung 95.5% | A549/ATCC NSCLC 97.3% | 786-0 renal 110% | COLO 205 colon 109%

CC1=CC2OC34COC3CC(OC(=O)C(F)(F)F)C4(C)C2(C)CC1 (stereo not given)
inactive: NCI-H23 lung 110% | NCI-H226 lung 98.7% | NCI-H322M lung 96.1% | HOP-62 NSCLC 97.4% | NCI-H460 lung 104% | HOP-92 NSCLC 104% | NCI-H522 lung 103% | A549/ATCC NSCLC 97.8% | 786-0 renal 101% | COLO 205 colon 99.7%

CC1(CO)CCCC12OCCO2 (stereo not given)
inactive: NCI-H23 lung 106% | NCI-H226 lung 99.7% | NCI-H322M lung 107% | HOP-62 NSCLC 100% | NCI-H460 lung 105% | HOP-92 NSCLC 120% | NCI-H522 lung 93% | A549/ATCC NSCLC 101% | 786-0 renal 102% | COLO 205 colon 114%

CS(=O)(=O)Nc1ccc([N+](=O)[O-])cc1Oc1ccccc1
inactive: NCI-H23 lung 92.6% | NCI-H226 lung 96% | NCI-H322M lung 103% | HOP-62 NSCLC 93% | NCI-H460 lung 102% | HOP-92 NSCLC 51.8% | NCI-H522 lung 92.6% | A549/ATCC NSCLC 89.3% | 786-0 renal 98.4% | COLO 205 colon 99.7%

Cc1cc(C)c(/C=C2\C(=O)Nc3ccc(NC(=O)CCCCCCC(=O)NO)cc32)[nH]1
active: HOP-92 NSCLC -30.4% | NCI-H522 lung -10.6% | COLO 205 colon 3.61%
inactive: NCI-H23 lung 52.4% | NCI-H226 lung 65.6% | NCI-H322M lung 31.3% | HOP-62 NSCLC 34% | NCI-H460 lung 77.4% | A549/ATCC NSCLC 82% | 786-0 renal 72%

C/C(=N/NC(=O)c1sc(=S)n(C)c1N)c1cc2cc(Cl)ccc2o1
inactive: NCI-H23 lung 97.9% | NCI-H226 lung 102% | NCI-H322M lung 88.1% | HOP-62 NSCLC 96.5% | NCI-H460 lung 89% | HOP-92 NSCLC 114% | NCI-H522 lung 88.6% | 786-0 renal 106% | COLO 205 colon 104%
active: A549/ATCC NSCLC 8.04%

COc1cc(-c2cc(-c3ccc(C)cc3)nc3nc(N)[nH]c(=O)c23)ccc1Oc1ccnc2cc(Cl)ccc12
inactive: NCI-H23 lung 107% | NCI-H226 lung 73.3% | NCI-H322M lung 80.6% | HOP-62 NSCLC 98.4% | NCI-H460 lung 96% | HOP-92 NSCLC 70.4% | NCI-H522 lung 92.5% | A549/ATCC NSCLC 78.7% | 786-0 renal 98.1% | COLO 205 colon 107%

CCOc1ccc2c(c1)CC[C@@H]1[C@@H]2CC[C@]2(C)[C@@H](O)[C@@H](O)C[C@@H]12
inactive: NCI-H23 lung 106% | NCI-H226 lung 85.7% | NCI-H322M lung 91.4% | HOP-62 NSCLC 114% | NCI-H460 lung 100% | HOP-92 NSCLC 122% | NCI-H522 lung 119% | A549/ATCC NSCLC 80.3% | 786-0 renal 101% | COLO 205 colon 112%

O=C(NNc1nc(N2CCCC2)nc(N2CCCC2)n1)c1ccccc1
inactive: NCI-H23 lung 99.3% | NCI-H226 lung 107% | NCI-H322M lung 94.9% | HOP-62 NSCLC 101% | NCI-H460 lung 117% | HOP-92 NSCLC 83.5% | NCI-H522 lung 94.2% | A549/ATCC NSCLC 104% | 786-0 renal 121% | COLO 205 colon 109%

C/C(=N\NC(=S)N1CCCC1)c1ccccn1
inactive: NCI-H23 lung 17% | HOP-92 NSCLC 48.5% | 786-0 renal 20%
active: NCI-H226 lung -7.28% | NCI-H322M lung 6.18% | HOP-62 NSCLC 10% | NCI-H460 lung 1.6% | NCI-H522 lung 5.12% | A549/ATCC NSCLC 0.905% | COLO 205 colon 5.14%

C#CCNCCCN1C(=O)c2ccc3c4c(ccc(c24)C1=O)C(=O)N(CCCNCC#C)C3=O
active: NCI-H23 lung -45% | NCI-H226 lung -48.6% | NCI-H322M lung -94.4% | HOP-62 NSCLC -67.8% | NCI-H460 lung -78.5% | HOP-92 NSCLC -26.3% | NCI-H522 lung -78.4% | A549/ATCC NSCLC -72.3% | 786-0 renal -56.9% | COLO 205 colon -86.7%
